Reference: paper PMC10668032, “Altered binding affinity of SIX1-Q177R correlates with enhanced WNT5A and WNT pathway effector expression in Wilms tumor”
Over roughly 33,000 sequences, “e-score” has its median near -0.053; the highest 2% begin near 0.38. The entries come from a sample that favours the highest values as a whole.

target: T1, SIX1 homeodomain (reference allele) (human, UniProt Q15475 108-198); assay: universal protein binding microarray; Universal all-10-mer PBM (8x60K, AMADID 030236), 300 nM GST-tagged protein, Alexa Fluor 488 anti-GST; buffer, salt, pH and temperature not stated (as in Berger); high values mean tight binding; conditions: protein: ivt; tags: N-terminal GST; dsDNA, one strand shown
T1 sequence: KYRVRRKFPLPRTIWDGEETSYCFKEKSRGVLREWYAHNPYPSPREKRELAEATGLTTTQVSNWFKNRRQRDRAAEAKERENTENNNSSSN
In short: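 Binding was expressed as 8-mer E-scores calculated with the Universal PBM Analysis Suite. The GST-tagged homeodomains, made by in vitro transcription/translation, were applied in duplicate at 300 nM final concentration to universal 'all 10-mer' protein binding microarrays (8×60K format).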

Row | Sequence | binding signal
1 | CCGACACC | 0.438 ± 0.013 E-score
2 | CTTACACC | 0.203 ± 0.0268 E-score
3 | ATACCGCC | 0.418 ± 0.0211 E-score
4 | ATACGATC | 0.388 ± 0.00595 E-score
5 | TGACCCCA | 0.198 ± 0.0237 E-score
6 | ATCATTTA | 0.193 ± 0.0974 E-score
7 | ATACCTTC | 0.323 ± 0.0961 E-score
8 | ATCACGGA | 0.288 ± 0.0444 E-score
9 | GCTGATCA | 0.198 ± 0.00374 E-score
10 | CATTATCC | 0.326 ± 0.00937 E-score
11 | AGTATGAT | 0.2824 ± 0.000431 E-score
12 | ATAGGGAT | 0.395 ± 0.00975 E-score
13 | CCTATCTC | 0.227 ± 0.035 E-score
14 | GGTTATCA | 0.21 ± 0.00931 E-score
15 | CGGGGGTA | 0.301 ± 0.0117 E-score
16 | AGTATTAG | 0.301 ± 0.0212 E-score
17 | ATCGCCGA | 0.19 ± 0.0306 E-score
18 | AGACCCGA | 0.196 ± 0.0537 E-score
19 | CAACACCC | 0.24 ± 0.00973 E-score
20 | ACGTCTCA | 0.322 ± 0.0324 E-score
21 | ATACCCGA | 0.407 ± 0.00771 E-score
22 | GAACTATC | 0.23 ± 0.0598 E-score
23 | CCGATAGG | 0.348 ± 0.0522 E-score
24 | GGTGATCA | 0.315 ± 0.0247 E-score
25 | CCGTCTAC | 0.171 ± 0.0578 E-score

Row | Sequence | binding signal
26 | ACCATATC | 0.418 ± 0.00875 E-score
27 | CCGGCTCA | 0.256 ± 0.0189 E-score
28 | AGTTGATC | 0.23 ± 0.0154 E-score
29 | ATACGATG | 0.277 ± 0.0162 E-score
30 | ACATACCC | 0.194 ± 0.0165 E-score
31 | ACGACACG | 0.156 ± 0.0251 E-score
32 | GTATTCTA | 0.191 ± 0.00249 E-score
33 | ACCAGATC | 0.349 ± 0.0234 E-score
34 | ATCCCCGC | 0.326 ± 0.0778 E-score
35 | GACGGATC | 0.358 ± 0.041 E-score
36 | ACCAGTAT | 0.24 ± 0.0167 E-score
37 | CTAGGATA | 0.356 ± 0.00923 E-score
38 | ATACGGGA | 0.367 ± 0.0155 E-score
39 | ATCTTCTA | 0.227 ± 0.0812 E-score
40 | ATATACTG | 0.299 ± 0.0355 E-score
41 | ATGGCATC | 0.155 ± 0.0404 E-score
42 | CGGATCAA | 0.417 ± 0.0173 E-score
43 | AAGCCGAT | 0.211 ± 0.0118 E-score
44 | GATCGATC | 0.362 ± 0.0437 E-score
45 | AATATCAA | 0.225 ± 0.165 E-score
46 | CCCCTCTC | 0.161 ± 0.0741 E-score
47 | AGGATACT | 0.364 ± 0.0424 E-score
48 | ATACCTCG | 0.342 ± 0.0353 E-score
49 | ACGATACC | 0.4766 ± 0.000912 E-score
50 | CGGTGTTA | 0.312 ± 0.0102 E-score

Row | Sequence | binding signal
51 | AATACCAG | 0.306 ± 0.0188 E-score
52 | GAAGATAC | 0.354 ± 0.0356 E-score
53 | AGATAACG | 0.191 ± 0.042 E-score
54 | GTGGATAA | 0.2486 ± 0.00124 E-score
55 | CTATCTGA | 0.231 ± 0.0348 E-score
56 | ATCCGTCG | 0.239 ± 0.00454 E-score
57 | ATCGAGTA | 0.226 ± 0.00853 E-score
58 | AGATCCAA | 0.204 ± 0.00278 E-score
59 | AAATACCC | 0.2 ± 0.00818 E-score
60 | GTATACCA | 0.364 ± 0.00595 E-score
61 | AGTATTGA | 0.193 ± 0.0395 E-score
62 | ATCACTGA | 0.243 ± 0.0373 E-score
63 | ATACCACC | 0.403 ± 0.00615 E-score
64 | GATCATCA | 0.34 ± 0.00658 E-score
65 | GGAGATTA | 0.197 ± 0.0921 E-score
66 | CTAGACAC | 0.158 ± 0.012 E-score
67 | ACGGTATA | 0.309 ± 0.0298 E-score
68 | AAGTATAT | 0.184 ± 0.103 E-score
69 | TAGAGATA | 0.268 ± 0.0459 E-score
70 | TATGATAA | 0.17 ± 0.026 E-score
71 | AGATACAA | 0.168 ± 0.0186 E-score
72 | GCGTATTA | 0.161 ± 0.0688 E-score
73 | CGTATACC | 0.367 ± 0.014 E-score
74 | ACTATACC | 0.294 ± 0.0358 E-score
75 | CAGATCTG | 0.216 ± 0.124 E-score

Row | Sequence | binding signal
76 | ATCCGGTG | 0.405 ± 0.026 E-score
77 | AGCATGAT | 0.2 ± 0.0238 E-score
78 | CGCGTATC | 0.424 ± 0.00815 E-score
79 | CGTATCTA | 0.349 ± 0.0276 E-score
80 | AGGATCGC | 0.27 ± 0.0489 E-score
81 | CGATGCAG | 0.21 ± 0.0529 E-score
82 | ACACCATA | 0.302 ± 0.022 E-score
83 | CGACAGAA | 0.153 ± 0.115 E-score
84 | ATACTTTC | 0.16 ± 0.145 E-score
85 | ATCGCTTG | 0.156 ± 0.032 E-score
86 | ATGAGACC | 0.295 ± 0.00298 E-score
87 | ATCGTCTC | 0.304 ± 0.0389 E-score
88 | GTGTCGGA | 0.322 ± 0.041 E-score
89 | GATCCCGC | 0.375 ± 0.0422 E-score
90 | AACACCCC | 0.268 ± 0.0366 E-score
91 | TCAGATCA | 0.243 ± 0.0928 E-score
92 | AGTATCGG | 0.4293 ± 0.0041 E-score
93 | GACTGATA | 0.4 ± 0.0302 E-score
94 | CATCCGAC | 0.209 ± 0.0838 E-score
95 | AATATGCG | 0.171 ± 0.0476 E-score
96 | CATATCTA | 0.322 ± 0.0223 E-score
97 | CCGGATCG | 0.417 ± 0.0468 E-score
98 | ATATCTAG | 0.285 ± 0.0844 E-score
99 | AGGTATCG | 0.4779 ± 0.00118 E-score
100 | GCATACGA | 0.157 ± 0.0596 E-score

Row | Sequence | binding signal
101 | AAGGTATC | 0.472 ± 0.0103 E-score
102 | CACGGATC | 0.405 ± 0.0341 E-score
103 | ATCCTACC | 0.299 ± 0.0201 E-score
104 | ATTATCCG | 0.351 ± 0.0414 E-score
105 | TATACCGA | 0.339 ± 0.026 E-score
106 | ATATCGAG | 0.335 ± 0.0302 E-score
107 | ATCCGCTC | 0.377 ± 0.0055 E-score
108 | AGATACCC | 0.4684 ± 0.00214 E-score
109 | CATTGATA | 0.391 ± 0.0167 E-score
110 | GCATGATA | 0.4269 ± 0.00375 E-score
111 | ACACCCAA | 0.331 ± 0.0548 E-score
112 | ATATATTG | 0.238 ± 0.0753 E-score
113 | AATACTAT | 0.278 ± 0.0809 E-score
114 | CCATCCGG | 0.235 ± 0.079 E-score
115 | GAGTAATA | 0.204 ± 0.00279 E-score
116 | ATTGGATC | 0.365 ± 0.0365 E-score
117 | AACTACAC | 0.169 ± 0.006 E-score
118 | AATACCTA | 0.289 ± 0.0733 E-score
119 | CTATATCA | 0.412 ± 0.033 E-score
120 | TATCCGGA | 0.3912 ± 0.000898 E-score
121 | CGCTGATC | 0.279 ± 0.0361 E-score
122 | AAGTATAA | 0.184 ± 0.123 E-score
123 | ATCATATC | 0.425 ± 0.033 E-score
124 | GGGATCCA | 0.375 ± 0.0614 E-score
125 | ATAGGATC | 0.367 ± 0.0232 E-score

Row | Sequence | binding signal
126 | TCGGATAA | 0.336 ± 0.0635 E-score
127 | ATACCCTA | 0.452 ± 0.00588 E-score
128 | AAGATCAA | 0.201 ± 0.0668 E-score
129 | ATCTTCGA | 0.193 ± 0.0484 E-score
130 | ATCAGCCC | 0.308 ± 0.0315 E-score
131 | ATCCCCCC | 0.423 ± 0.0283 E-score
132 | CGTATCCA | 0.403 ± 0.0252 E-score
133 | ATGTGATA | 0.392 ± 0.0638 E-score
134 | ATACCCGC | 0.3787 ± 0.00251 E-score
135 | CACGGATA | 0.397 ± 0.0101 E-score
136 | GGGATAAA | 0.212 ± 0.0282 E-score
137 | ATACTTGG | 0.199 ± 0.00946 E-score
138 | TCCTATCA | 0.307 ± 0.0417 E-score
139 | ATCAACCC | 0.3364 ± 0.0021 E-score
140 | CGATACCA | 0.455 ± 0.0104 E-score
141 | CGTATCGA | 0.3978 ± 0.00377 E-score
142 | ATACTGCG | 0.185 ± 0.0499 E-score
143 | ACCGATGA | 0.17 ± 0.0208 E-score
144 | ACGTATTC | 0.234 ± 0.0548 E-score
145 | CTATCAAG | 0.155 ± 0.0723 E-score
146 | ATCTCACC | 0.335 ± 0.0374 E-score
147 | ATACGAAG | 0.199 ± 0.0115 E-score
148 | CCGATCGA | 0.264 ± 0.0353 E-score
149 | CGTCTCAC | 0.254 ± 0.0158 E-score
150 | GGGATGAA | 0.191 ± 0.0459 E-score

Row | Sequence | binding signal
151 | ATCCGAAC | 0.278 ± 0.0321 E-score
152 | GACTATAC | 0.237 ± 0.00521 E-score
153 | CCCCGCAC | 0.189 ± 0.188 E-score
154 | TATCCGAA | 0.334 ± 0.0355 E-score
155 | CATCTAAG | 0.178 ± 0.0937 E-score
156 | CCATCTCA | 0.164 ± 0.00629 E-score
157 | GACACACC | 0.165 ± 0.101 E-score
158 | ATACCCCA | 0.43 ± 0.00878 E-score
159 | GAGCGATA | 0.344 ± 0.042 E-score
160 | ATCCACTG | 0.152 ± 0.0476 E-score
161 | ATACCAAG | 0.285 ± 0.0262 E-score
162 | ATCCAACC | 0.173 ± 0.00282 E-score
163 | GGGTGTAA | 0.334 ± 0.00878 E-score
164 | ACAATATG | 0.239 ± 0.0268 E-score
165 | CCGATCAG | 0.24 ± 0.0341 E-score
166 | CCCTATCC | 0.359 ± 0.0609 E-score
167 | CAATAATA | 0.223 ± 0.0513 E-score
168 | ACACCCTG | 0.321 ± 0.0135 E-score
169 | AGGGGGTG | 0.186 ± 0.0209 E-score
170 | CGGATGTA | 0.151 ± 0.0426 E-score
171 | CCGATACA | 0.355 ± 0.0604 E-score
172 | AACCGATA | 0.41 ± 0.00758 E-score
173 | ATATAAGG | 0.189 ± 0.0368 E-score
174 | AATGGGAT | 0.213 ± 0.0227 E-score
